Assay outcomes from PubChem.
The list is not random: actives were taken first. Their share in the collection is about 3.5%.
MITF inh: MITF inhibitors, primary screen, biochemical, AlphaScreen, human | Microphthalmia-associated transcription factor (Homo sapiens), O75030 | inhibition, % at 2.6 µM | AlphaScreen MITF homodimerization, bead proximity signal | AID 1259374, 2018 | 650,000 tested, 0.91% active; in the data active = inhibition above about 50%;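 also: 0% = vehicle wells with protein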
FBW7 act: FBW7 E3 ligase activators, primary screen, biochemical, AlphaScreen, human; AlphaScreen FBW7–phospho-cyclin E peptide binding, activator screen; F-box/WD repeat-containing protein 7 (Homo sapiens), Q969H0; 650,000 tested, 0.13% active; normalized activity (activation), % at 26.1 µM; in the data active = normalized activity above about 1.9%;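 also: purified mutant Fbw7 with reduced substrate affinity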
GPR151 activ: activators of human GPR151, primary screen, cell-based, PathHunter beta-arrestin, luminescence; G-protein coupled receptor 151 (Homo sapiens), Q8TDV0; PathHunter beta-arrestin GPR151 cells; activation, % at 11.2 µM; 650,000 tested, 1% active; in the data active = activation above about 4.9%;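 also: 0% = median of compound wells and 100% = cells with positive control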
Target sequence (Q8TDV0 whole entry, looked up): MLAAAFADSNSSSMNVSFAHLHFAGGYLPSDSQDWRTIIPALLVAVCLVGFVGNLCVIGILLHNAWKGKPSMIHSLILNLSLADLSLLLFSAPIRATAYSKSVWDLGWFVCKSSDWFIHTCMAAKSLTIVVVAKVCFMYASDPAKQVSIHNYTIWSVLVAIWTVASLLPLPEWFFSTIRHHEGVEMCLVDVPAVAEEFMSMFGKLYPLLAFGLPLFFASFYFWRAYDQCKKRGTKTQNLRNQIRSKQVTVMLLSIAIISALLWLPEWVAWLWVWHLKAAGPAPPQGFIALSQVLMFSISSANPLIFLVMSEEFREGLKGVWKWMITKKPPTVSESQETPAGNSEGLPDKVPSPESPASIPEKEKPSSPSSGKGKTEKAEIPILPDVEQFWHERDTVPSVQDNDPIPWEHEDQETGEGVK
TEAD-YAP inh: TEAD-YAP interaction inhibition, primary screen, TEAD-YAP interaction inhibitor project, luminescence, HEK-TIYL cells | TEAD-Gal4/YAP UAS-luciferase luminescence | inhibition, % at 9.12 µM | 640,000 tested, 1.4% active | AID 1259422, 2018; in the data active = inhibition above about 32%;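 also: 0% = median of test compound wells and 100% = reference inhibitor wells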
GPR151 confirm: GPR151 activators, triplicate retest, confirmation, cell-based, PathHunter beta-arrestin, luminescence | shares compounds with GPR151 activ | GPR151 PathHunter beta-arrestin cells, 90 min; % of EA-reagent control over plate median | activation, % at 11.2 µM | 6,700 tested, under 10 active | AID 1508609, 2020;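 active = mean percent activation across replicates above the confirmation screen cutoff of 4.91%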
GPR119 counter: GPR119 activators in beta-arrestin cells, counter-screen for GPR151 activator project, cell-based, PathHunter beta-arrestin, luminescence, triplicate; shares compounds with GPR151 activ; 90 min; 0 = compound-well median, 100 = enzyme-acceptor control; activation, % at 11.2 µM; 6,700 tested, 0.3% active; AID 1508611, 2020;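 active = mean percent activation in the counterscreen above 29.09%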;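 also: counterscreen on off-target GPR119 to flag nonselective hits from the GPR151 activator screen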
* hit, by the source's call; · = not tested or not shown.

SMILES	MITF inh	FBW7 act	GPR151 activ	TEAD-YAP inh	GPR151 confirm	GPR119 counter
O=C(Nc1nnc(C23CC4CC(CC(C4)C2)C3)s1)c1ccccc1Cl	5.3	0.0	-0.3	8.7	·	·
CCOC(=O)C1=C(c2ccccc2)OC(N)=C(C#N)C1c1cc([N+](=O)[O-])cs1 (stereo not drawn)	5.2	0.1	1.2	2.1	·	·
O=C(CSc1nc2ccccc2c(=O)n1CC1CCC(C(=O)NCc2ccccc2Cl)CC1)Nc1cccc(C(F)(F)F)c1 (stereo not drawn)	-4.4	-0.1	0.2	-5.8	·	·
CCN(CC)c1cc(N)c([N+](=O)[O-])cc1F	22.1	-0.1	6.5*	11.6	1.3	1.8
CSc1cccc(NC(=O)CN(c2ccc(F)c(Cl)c2)S(C)(=O)=O)c1	-9.5	0.1	8.5*	4.0	-0.1	4.4
O=C(NCCN1CCn2cc(OCc3ccc(F)cc3)c(=O)cc2C1=O)C1CC1	5.3	0.0	6.7*	-0.4	0.9	-10.8
O=C(O)c1cccc(-n2nnnc2-c2ccccc2)c1	-5.0	0.2	5.8*	-6.7	-0.9	-18.3
O=C(NNC(=O)C12CC3CC(C1)CC(c1ccccc1)(C3)C2)c1ccncc1	-2.4	-0.2	6.0*	2.3	-0.3	0.5
CSc1ncc(CN2CCN(CC(C)(C)C)C(CCO)C2)cn1 (stereo not drawn)	-2.4	0.0	5.8*	1.1	-0.4	1.7
COc1cc(C=O)ccc1Oc1ncccc1[N+](=O)[O-]	-3.0	-0.1	8.0*	6.9	0.8	-4.8
Cc1ccn2c(CNC(C)CCCC(C)(C)O)c(C(=O)N3CCCCCC3)nc2c1 (stereo not drawn)	-7.0	0.2	-0.6	-7.8	·	·
CC(=O)c1cccc(S(=O)(=O)NCC(c2ccco2)N2CCCCC2)c1 (stereo not drawn)	-10.7	-0.2	7.0*	9.5	0.1	0.4
CCC(C)c1ccc(NC(=O)/C=C/C(=O)O)cc1 (stereo not drawn)	-5.5	-0.2	0.9	4.3	·	·
OC12CCCCC1C(c1ccc(Cl)cc1Cl)NCC2 (stereo not drawn)	8.5	1.0	-0.9	-5.9	·	·
NC(=O)c1ccccc1NC(=O)CCn1c(=S)oc2ccccc21	15.1	-0.1	7.8*	-0.5	-0.9	-3.3
COc1ccc(OC)c(NC(=O)CCNS(=O)(=O)c2ccc3c(c2)oc(=O)n3C)c1	1.9	0.0	5.1*	-1.9	0.5	4.4
CC(=O)Nc1cccc(N=Cc2cc(Cl)cc(Cl)c2O)c1	-4.1	0.1	5.7*	-6.2	1.0	8.7
CCCOc1ccc(-c2ccc(C(=O)O)cc2)cc1	7.8	0.0	6.3*	-22.5	-0.1	1.6
O=C(NCCCN1CCOCC1)c1cc(F)cc(-n2ncc3cc(Nc4c(Cl)cccc4Cl)ccc32)c1	3.3	0.1	-1.2	-8.8	·	·
CC(C)[C@H](NC(N)=O)C(=O)Nc1ccc(I)cc1	6.3	-0.1	5.9*	1.1	1.7	11.9
O=C(NO)c1ccc(Br)s1	4.9	0.0	0.5	-7.2	·	·
O=C(NCC1CCCN(C(=O)C2CCCC2)C1)c1ccc(F)cc1 (stereo not drawn)	-9.2	0.2	7.3*	5.3	0.7	1.8
CC(C)C1Oc2ccccc2N(CC(=O)NCCCN2C(C)CCCC2C)C1=O (stereo not drawn)	17.7	0.1	5.0*	11.8	-0.3	-2.8
CCC(C(=O)O)N1C(=O)/C(=C/c2cccs2)SC1=S (stereo not drawn)	1.0	-0.2	-1.2	4.4	·	·
O=c1c2cn[nH]c2nc(SCc2cccc(Br)c2)n1-c1ccc(Br)cc1	-6.4	0.1	-0.4	-2.3	·	·
SMILES	MITF inh	FBW7 act	GPR151 activ	TEAD-YAP inh	GPR151 confirm	GPR119 counter
CCOc1ccc(C(=O)N(Cc2nc(-c3ccc(OC)cc3)no2)C(C)C)cc1OCC	3.1	-0.3	-0.7	-3.2	·	·
COc1cncc(-c2cncc(N3CCN(c4ccncc4)CC3)n2)c1	·	·	0.5	·	·	·
CCC1CCCCN1CCN1C(=O)C2C(C(=O)Nc3cc(C)cc(C)c3)C3C=CC2(O3)C1C(=O)NC1CCCC(C)C1C (stereo not drawn)	15.0	0.6	-0.3	7.5	·	·
NNC(=O)CCCNS(=O)(=O)c1ccc([N+](=O)[O-])cc1	-0.3	-0.1	5.7*	0.4	1.2	6.4
N#C/C(=C/c1ccccc1[N+](=O)[O-])c1ccc2c(c1)OCO2	5.8	-0.1	5.7*	-8.4	-0.2	-12.9
COc1cc(N2CCOCC2)ccc1Nc1ncc(Cl)c(Nc2ccccc2C(=O)NC2CC2)n1	2.0	-0.1	0.0	11.9	·	·
